Laboratory results taken from ChEMBL document CHEMBL4513137, “CO-ADD screening of University of Manchester (UK) compounds”.
Results with a measured potency or affinity are listed apart.

What follows are compounds tested on Candida albicans. Settings: 32 ug/mL.

Row | SMILES | Inhibition [%]
1 | COc1cc([N+](=O)[O-])ccc1-c1c(Nc2ccccc2)cccc1OC | 5.26
2 | O=[N+]([O-])c1ccc(-c2ccccc2Nc2ccccc2)cc1F | 8.22
3 | CN(c1ccccc1)c1ccccc1-c1ccc([N+](=O)[O-])cc1 | 4.63
4 | CC(=O)c1ccc(-c2ccccc2Nc2ccccc2)cc1 | 1.55
5 | O=[N+]([O-])c1ccc(-c2ccccc2Nc2ccccc2)cc1C(F)(F)F | 12.5
6 | c1ccc(Nc2ccccc2-c2ncccn2)cc1 | 12.1
7 | Cc1cccc(C)c1Nc1ccccc1-c1ccccc1[N+](=O)[O-] | 6.73
8 | O=[N+]([O-])c1ccc(-c2ccccc2Nc2ccccc2)cc1 | 9.3
9 | COc1cccc(Nc2ccccc2)c1-c1ccc([N+](=O)[O-])cc1 | 7.07
10 | Clc1cc(Br)cc(Cl)c1-c1ccccc1Nc1ccccc1 | 5.55
11 | O=[N+]([O-])c1ccc(-c2c(Nc3ccccc3)cccc2-c2ccccc2)cc1 | 7.71
12 | O=[N+]([O-])c1ccc(-c2c(Nc3ccccc3)ccc3ccccc23)cc1 | 1.64
13 | COc1ccc(Nc2ccccc2-c2ccc([N+](=O)[O-])cc2)cc1 | 5.77
14 | O=[N+]([O-])c1ccc(-c2cccc3c2[nH]c2ccccc23)cc1 | 4.69
15 | O=[N+]([O-])c1ccc(-c2ccccc2Nc2ccccc2Br)cc1 | 4.47
16 | O=[N+]([O-])c1cc(Cl)c(-c2ccccc2Nc2ccccc2)c(Cl)c1 | 6.95
17 | COc1cc([N+](=O)[O-])ccc1-c1ccccc1Nc1ccccc1 | 5.71
18 | O=[N+]([O-])c1ccc2c3ccccc3n(-c3ccccc3)c2c1 | 8.19
19 | N#Cc1ccc(-c2ccccc2Nc2ccccc2)cc1 | 10.8
20 | CC[C@@H](Nc1ccccc1-c1c(Cl)cc(Br)cc1Cl)c1ccccc1 | 9.45
21 | COc1cccc(Nc2ccccc2)c1-c1c(Cl)cc(Br)cc1Cl | 23.8
22 | Cc1ccccc1Nc1ccccc1-c1ccc([N+](=O)[O-])cc1 | -0.09
23 | O=[N+]([O-])c1ccc(-c2ccccc2N(Cc2ccccc2)c2ccccc2)cc1 | 8.51
24 | COc1cccc(N(C)c2cccc(OC)c2-c2ccc([N+](=O)[O-])cc2C)c1 | 3.58
25 | Cc1cc([N+](=O)[O-])ccc1-c1ccccc1N(C)c1ccccc1 | 5.96
26 | Cc1cc(C)c(Nc2ccccc2-c2ccc([N+](=O)[O-])cc2)c(C)c1 | 7.08
27 | O=[N+]([O-])c1ccc(-c2ccccc2Nc2ccccc2)c(Cl)c1 | 10.1

What follows are compounds tested on Cryptococcus neoformans. Settings: Concentration 32 ug.mL-1; ASSAY_TEST Inhibition of Fungal Growth; detection method Resazurin; Absorption (OD600-OD570); plate type 384well; NBS; CORNING #3640.

Row | SMILES | Inhibition [%]
28 | COc1cc([N+](=O)[O-])ccc1-c1c(Nc2ccccc2)cccc1OC | -2.27
29 | O=[N+]([O-])c1ccc(-c2ccccc2Nc2ccccc2)cc1F | 3.42
30 | CN(c1ccccc1)c1ccccc1-c1ccc([N+](=O)[O-])cc1 | 1.49
31 | CC(=O)c1ccc(-c2ccccc2Nc2ccccc2)cc1 | 0.86
32 | O=[N+]([O-])c1ccc(-c2ccccc2Nc2ccccc2)cc1C(F)(F)F | 2.9
33 | c1ccc(Nc2ccccc2-c2ncccn2)cc1 | 7.92
34 | Cc1cccc(C)c1Nc1ccccc1-c1ccccc1[N+](=O)[O-] | 4.1
35 | O=[N+]([O-])c1ccc(-c2ccccc2Nc2ccccc2)cc1 | 1.06
36 | COc1cccc(Nc2ccccc2)c1-c1ccc([N+](=O)[O-])cc1 | 1.49
37 | Clc1cc(Br)cc(Cl)c1-c1ccccc1Nc1ccccc1 | 2.48
38 | O=[N+]([O-])c1ccc(-c2c(Nc3ccccc3)cccc2-c2ccccc2)cc1 | 2.38
39 | O=[N+]([O-])c1ccc(-c2c(Nc3ccccc3)ccc3ccccc23)cc1 | 0.54
40 | COc1ccc(Nc2ccccc2-c2ccc([N+](=O)[O-])cc2)cc1 | 2.27
41 | O=[N+]([O-])c1ccc(-c2cccc3c2[nH]c2ccccc23)cc1 | -0.08
42 | O=[N+]([O-])c1ccc(-c2ccccc2Nc2ccccc2Br)cc1 | 1.33
43 | O=[N+]([O-])c1cc(Cl)c(-c2ccccc2Nc2ccccc2)c(Cl)c1 | -0.86
44 | COc1cc([N+](=O)[O-])ccc1-c1ccccc1Nc1ccccc1 | -0.44
45 | O=[N+]([O-])c1ccc2c3ccccc3n(-c3ccccc3)c2c1 | 2.74
46 | N#Cc1ccc(-c2ccccc2Nc2ccccc2)cc1 | 2.95
47 | CC[C@@H](Nc1ccccc1-c1c(Cl)cc(Br)cc1Cl)c1ccccc1 | 0.76
48 | COc1cccc(Nc2ccccc2)c1-c1c(Cl)cc(Br)cc1Cl | 9.7
49 | Cc1ccccc1Nc1ccccc1-c1ccc([N+](=O)[O-])cc1 | -1.9
50 | O=[N+]([O-])c1ccc(-c2ccccc2N(Cc2ccccc2)c2ccccc2)cc1 | 2.22
51 | COc1cccc(N(C)c2cccc(OC)c2-c2ccc([N+](=O)[O-])cc2C)c1 | -0.6
52 | Cc1cc([N+](=O)[O-])ccc1-c1ccccc1N(C)c1ccccc1 | -0.44
53 | Cc1cc(C)c(Nc2ccccc2-c2ccc([N+](=O)[O-])cc2)c(C)c1 | 1.01
54 | O=[N+]([O-])c1ccc(-c2ccccc2Nc2ccccc2)c(Cl)c1 | 1.38
